Screening results: PubChem BioAssay, National Center for Advancing Translational Sciences (NCATS)
Pf growth 96h: Primary qHTS for delayed death inhibitors of the malarial parasite plastid, 96 hour incubation. 320,000 tested, 6.9% active. P. falciparum luciferase reporter growth, 96 h. Potency, µM (titrated, usually from 28.7 µM), for the others: at the top dose activity change, negative = inhibition, hits mostly inhibitors; further: potency means the concentration at half of the fitted maximal effect
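Erythrocytes infected with luciferase-expressing P. falciparum were dispensed at 2% hematocrit and 0.05% parasitemia (final), then incubated with compounds 96 hours at 37 C in 5% CO2. Luminescence after detection reagent addition reported growth.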
HCMV inh: qHTS Assay for inhibitors of the human cytomegalovirus (HCMV); HFF cells, HCMV-luciferase reporter, 72 h; hits give low values; activity change, negative = inhibition, % at 57.5 µM; 410,000 tested, 4.5% active; in the data active means activity change below about -60%; inconclusive means no clear call, values can overlap the other calls; inactive means above about -39%
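Luciferase read-out from HCMV-luciferase-infected HFFs (MOI 1 PFU/cell) 72 h post infection at 37C; compounds added after 16 h cell attachment; activity normalized between buffer-only basal and Salinomycin (10uM) inhibitor controls.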
Giardia FBPA inh: qHTS Assay for Inhibitors of Fructose-1,6-bisphosphate Aldolase from Giardia Lamblia; AID 2451, 2010; A8B2U2; Potency, µM (doses to about 59.6 µM), for the others: at the highest dose activity, negative = inhibition, usual class: inhibitors; purified Giardia FBPA; 290,000 tested, 0.71% active; further: potency means the concentration at half of the fitted maximal effect; nearly all actives have a fitted effect of over 55% in size
Target sequence (A8B2U2 whole entry, looked up): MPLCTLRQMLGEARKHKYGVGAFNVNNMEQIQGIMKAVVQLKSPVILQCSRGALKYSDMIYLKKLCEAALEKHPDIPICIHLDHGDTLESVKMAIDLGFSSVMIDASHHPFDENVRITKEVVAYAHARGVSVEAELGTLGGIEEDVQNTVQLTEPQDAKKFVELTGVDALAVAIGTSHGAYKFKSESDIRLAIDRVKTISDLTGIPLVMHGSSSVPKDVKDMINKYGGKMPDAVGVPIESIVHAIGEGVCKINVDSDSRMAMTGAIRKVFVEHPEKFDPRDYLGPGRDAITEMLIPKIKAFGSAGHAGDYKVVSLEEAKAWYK
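Giardia FBPA (40 nM reagent) was preincubated 10 min at RT with compound (up to 57.5 uM final), then substrate plus GAPDH/TPI/NAD/arsenate coupling system with diaphorase/resazurin was added; resorufin fluorescence (525/598 nm) was read after 20 min.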
Pf growth 48h: Primary qHTS for delayed death inhibitors of the malarial parasite plastid, 48 hour incubation; P. falciparum luciferase growth in erythrocytes, 48 h; Potency, µM (series often up to 28.7 µM), inactives show top-dose activity change, negative = inhibition, hits mostly inhibitors; 310,000 tested, 5.9% active; further: potency means the concentration at half of the fitted maximal effect
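Parasite viability was followed by luminescence of a genomically integrated firefly luciferase. Cultures held 0.1% parasitemia at 2% hematocrit (final), incubated under 5% CO2 at 37 C.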
Sm TGR block: qHTS Assay for the Inhibitors of Schistosoma Mansoni Peroxiredoxins; purified TGR, DTNB reduction, TNB absorbance 405 nm; AID 485364, 2010; 360,000 tested, 3% active; Potency, µM (highest dose often 114 µM), without a hit: top-dose activity change, negative = inhibition, actives largely listed as inhibitors; Schistosoma mansoni thioredoxin glutathione reductase (TGR), Q962Y6; further: potency means the concentration at half of the fitted maximal effect; nearly all actives have a fitted effect of over 60% in size
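First, TGR (20 nM dispensed) and NADPH were mixed with compound. Second, a 15 min room-temperature incubation followed. Third, further NADPH and then DTNB were added to start the reaction. Finally, TNB absorbance was monitored kinetically.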
* = called active by the depositor; [ ] = dose if it differs, or a comment. The list is not random: actives were taken first. Their share in the collection is about 14%. Unless noted, the call rests on the fitted dose curve; in most records, active means well fitted curve in the direction sought with a large enough effect; inconclusive means small, poorly fitted or top-dose-only effect, or another doubt; inactive means no such curve, though single readings can be large; an effect the other way counts as inactive or inconclusive. On the % scale 0 is the no-effect control and ±100 the full control effect.

Results for Cn1c(SCC(=O)Nc2cccc3ccccc23)nc(O)cc1=O ?
Pf growth 96h: inconclusive; HCMV inh: -5.9; Giardia FBPA inh: 5.5%; Pf growth 48h: 10.4µM*; Sm TGR block: 14.7%

Results for Nc1c(C(=O)NCCN2CCOCC2)c2nc3ccccc3nc2n1CCc1ccccc1 ?
Pf growth 96h: -19.0%; HCMV inh: inconclusive; Giardia FBPA inh: -12.5%; Pf growth 48h: 9.28µM*; Sm TGR block: -29.7%

How did NC(=O)C1(N2CCCCC2)CCN(C2CC(=O)N(Cc3cccs3)C2=O)CC1 (stereo not drawn) do in these assays?
HCMV inh: -22.9; Giardia FBPA inh: 5.5%; Pf growth 48h: 24.1%; Sm TGR block: 50.1µM*

How did CC(C)c1ccc(NC(=O)C2Cc3c(-c4ccccc4Oc4ccccc4)ccnc3O2)cc1 (stereo not drawn) do in these assays?
HCMV inh: -60.8*

How did O=[N+]([O-])c1cc(-c2nc(-c3ccccc3)no2)ccc1N1CCCC1 do in these assays?
HCMV inh: -80.1*; Sm TGR block: -5.6%

Results for Cc1ccc2cc(F)c(F)c(F)c2n1 ?
HCMV inh: -2.5

What do the screens show for `COc1ccc(-n2c(=O)c3ccc(C(=O)NCc4ccc(C)cc4)cc3n(Cc3cccc(Cl)c3)c2=O)cc1`?
HCMV inh: 3.9; Sm TGR block: 6.8%

What do the screens show for `O=C(CCc1ccc(S(=O)(=O)N2CCOCC2)cc1)N1CCN(Cc2ccc3c(c2)OCO3)CC1`?
Pf growth 96h: 3.29µM*; HCMV inh: -29.3; Giardia FBPA inh: 0.1%; Sm TGR block: -22.6%

Results for O=C(Cn1cnc([N+](=O)[O-])n1)c1ccc(O)c(O)c1 ?
Pf growth 96h: 14.0%; HCMV inh: -1.9; Giardia FBPA inh: inconclusive; Pf growth 48h: inconclusive; Sm TGR block: -17.7%

Results for COc1ccc(S(=O)(=O)N2CCN(C(=O)/C=C/c3ccco3)CC2)cc1 ?
Pf growth 96h: 23.3%; HCMV inh: -39.4; Pf growth 48h: inconclusive; Sm TGR block: 8.91µM*

Results for O=C(Nc1cccnc1)C12CC3CC(CC(C3)C1)C2 ?
Pf growth 96h: 23.0%; HCMV inh: -63.7*; Giardia FBPA inh: 1.2%; Pf growth 48h: -24.6%; Sm TGR block: 7.3%

Results for CC[C@@H]1CN2CCc3cc(OC)c(OC)cc3[C@@H]2C[C@@H]1C[C@H]1NCCc2cc(OC)c(OC)cc21 ?
Giardia FBPA inh: -1.2%

What do the screens show for `COc1ccc(C2=Nn3c(nnc3-c3ccccc3O)SC2)cc1OC`?
Giardia FBPA inh: 6.3%

What do the screens show for `CCn1cc(CNC(=O)c2ccc(OC3CCN(Cc4ccccn4)CC3)cc2)cn1`?
Pf growth 96h: inconclusive; HCMV inh: -71.4*; Giardia FBPA inh: 5.3%; Pf growth 48h: 25.5%; Sm TGR block: 2.0%

Results for COc1ccc(CCn2nnnc2C(c2ccc(C)cc2)N2CCN(C)CC2)cc1OC (stereo not drawn) ?
Pf growth 96h: 8.9%; HCMV inh: -2.2; Giardia FBPA inh: -9.5%; Pf growth 48h: inconclusive; Sm TGR block: -2.3%

Results for COc1ccccc1/C=N/NC(=O)c1cc2c(OC)c(OC)ccc2[nH]1 ?
Pf growth 96h: 13.2%; HCMV inh: -13.2; Giardia FBPA inh: 10.6%; Pf growth 48h: -3.0%; Sm TGR block: 8.9%

What do the screens show for `Cc1c(OCC(=O)NC2CC(C)(C)NC(C)(C)C2)ccc2c1oc(=O)c1ccccc12`?
Pf growth 96h: 3.29µM*; HCMV inh: -14.5; Giardia FBPA inh: -7.8%; Pf growth 48h: 3.7µM*; Sm TGR block: -6.0%

What do the screens show for `COc1ccc(S(=O)(=O)N2CCc3cc4c(cc3C2C)OCCCO4)cc1` (stereo not drawn)?
Pf growth 96h: inconclusive; HCMV inh: 29.5; Pf growth 48h: inconclusive; Sm TGR block: -1.0%

What do the screens show for `COc1ccc(NC(=O)Cn2c(CCC(=O)O)ccc2-c2ccccc2)cc1`?
Pf growth 96h: 78.3%; HCMV inh: 44.2; Giardia FBPA inh: 8.9%; Pf growth 48h: 7.1%; Sm TGR block: -18.6%

Results for COc1ccccc1OC(=O)c1cc2ccccc2oc1=O ?
Pf growth 96h: inconclusive; HCMV inh: 22.6; Giardia FBPA inh: -0.4%; Pf growth 48h: -1.0%; Sm TGR block: -21.3%

Results for Cc1ccc(-c2noc(-c3ccc(N4CCN(C)CC4)c([N+](=O)[O-])c3)n2)cc1 ?
HCMV inh: inconclusive; Sm TGR block: -5.3%

Results for C=CCN1C(=O)NC(c2ccc(OC)cc2)(C(F)(F)F)S/C1=C(\C#N)c1nnc(N2CCOCC2)n1-c1ccccc1 (stereo not drawn) ?
Pf growth 96h: inconclusive; HCMV inh: -22.6; Giardia FBPA inh: -6.3%; Pf growth 48h: -1.5%; Sm TGR block: 3.7%

What do the screens show for `CCCCCNC(=O)C(c1ccncc1)n1c(=O)c(-c2cc3ccccc3[nH]2)nc2ccccc21` (stereo not drawn)?
HCMV inh: 69.3

What do the screens show for `CCC(=O)N1N=C(c2ccccc2)CC1c1ccccc1` (stereo not drawn)?
Pf growth 96h: inconclusive; HCMV inh: -18.3; Giardia FBPA inh: 2.7%; Pf growth 48h: inconclusive; Sm TGR block: -5.4%

How did COc1ccc(CSc2nncn2N)cc1[N+](=O)[O-] do in these assays?
Pf growth 96h: 7.38µM*; HCMV inh: -25.9; Giardia FBPA inh: -5.1%; Pf growth 48h: 38.7%; Sm TGR block: 5.3%

Results for Cc1ccc(N/C(N)=N/c2nc(CSc3ccccn3)cc(=O)[nH]2)c(C)c1 ?
Pf growth 96h: inconclusive; HCMV inh: -68.5*; Giardia FBPA inh: -11.9%; Pf growth 48h: -24.4%; Sm TGR block: 0.0%

Results for Cc1nn(C)c(C)c1S(=O)(=O)N1CCCC(C(=O)N2CCN(c3ccc(Cl)cc3)CC2)C1 (stereo not drawn) ?
Pf growth 96h: inconclusive; HCMV inh: inconclusive; Giardia FBPA inh: 16.0%; Pf growth 48h: 4.65µM*; Sm TGR block: 2.5%

What do the screens show for `Cn1c(C(=O)NC2CCCCC2)cc2sccc21`?
HCMV inh: 55.0; Giardia FBPA inh: -7.0%; Pf growth 48h: 69.9%; Sm TGR block: -25.0%

What do the screens show for `CC(C)N1CC2=C(OC(N)=C(C#N)C2c2cccnc2)/C(=C/c2cccnc2)C1` (stereo not drawn)?
Pf growth 96h: -1.2%; HCMV inh: 7.3; Giardia FBPA inh: inconclusive; Pf growth 48h: inconclusive; Sm TGR block: -19.8%

What do the screens show for `COc1ccc(C(=O)Nc2ccccc2)cc1S(=O)(=O)NCc1ccco1`?
Pf growth 96h: -4.7%; HCMV inh: 2.0; Giardia FBPA inh: 4.9%; Pf growth 48h: -13.7%; Sm TGR block: 44.7µM*

What do the screens show for `COCCn1nnnc1C(c1cc2cc(OC)c(OC)cc2[nH]c1=O)N1CCN(c2ccc(O)cc2)CC1` (stereo not drawn)?
Pf growth 96h: inconclusive; HCMV inh: 13.1; Giardia FBPA inh: inconclusive; Pf growth 48h: 52.4%; Sm TGR block: 11.4%

How did CCn1c(SCC(=O)N/N=C/C=C/c2ccco2)nnc1-c1ccc(OC)cc1 do in these assays?
Pf growth 96h: inconclusive; HCMV inh: inconclusive; Giardia FBPA inh: inconclusive; Pf growth 48h: 2.6%; Sm TGR block: 31.6µM*
